Results as given in PubChem BioAssay AID540313 (Sanford-Burnham Center for Chemical Genomics, 2011).
Screen size: about 2,500 compounds; fewer than 10 were called active. Not all results are given here. Values without a mark were called inactive.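 How the source made its calls: active means inhibition of at least 30% at 20 µM; inactive means the rest.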

assay: colorimetric readout interference by compounds, confirmation, artefact control for Scp-1 inhibitor project, biochemical, single concentration (AID 540313); conditions: Colorimetric interference counterscreen, malachite green absorbance 630 nm; at 20 µM; hits give high values;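 further: compounds added after enzyme reaction finished so only phosphate colour detection is probed; plate controls were DMSO wells with completed Scp-1 reaction for no effect and substrate wells lacking enzyme for full effect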

SMILES	apparent inhibition (interference) [%]
O=c1c2cc(-c3ccccc3)sc2nc2n1N=C(c1cccs1)CS2	-15.6
O=C(c1ccc(CS(=O)(=O)c2ccccc2)o1)N1CCN(c2ccccc2)CC1	-14.5
Cc1ccc(C(=O)NNC(=O)c2cc3cc4ccccc4nc3s2)cc1	-12.3
N#CC1=C(SCc2ccccc2)NC(=O)C(C#N)C12CCCC2 (stereo unspecified)	-3.5
COc1cccc2sc(N(CCCN(C)C)C(=O)C(c3ccccc3)c3ccccc3)nc12	-9.56
CN(c1ccccc1)S(=O)(=O)c1ccc(Cl)c(C(=O)OCC(=O)NCc2ccco2)c1	-22.8
Nn1cnnc1N/N=C/c1cc([N+](=O)[O-])c(Cl)cc1Cl	2.55
O=C(COC(=O)/C=C/c1ccc(Br)o1)Nc1cccc(S(=O)(=O)N2CCOCC2)c1	-18.6
Cc1nnc(SCC(=O)Nc2ccc(S(=O)(=O)Nc3ccc(Cl)nn3)cc2)s1	-18.9
O=C(COC(=O)CCC(=O)c1cccs1)NCc1ccco1	-8.73
COCCCNc1nc2ccccc2nc1NS(=O)(=O)c1ccc(F)cc1	-12.6
O=S(=O)(Nc1ccccc1Cl)c1cccc2nsnc12	-11.2
CC(NC(=O)CC1SC(N)=NC1=O)c1ccccc1 (stereo unspecified)	-25.2
O=C(O)c1ccc(N/N=C/c2ccc3ncccc3c2)cc1	-19.2
ON=C1/C(=N\O)CC2(C/C1=N/O)OCCO2	-6.8
O=C(Nc1cc(S(=O)(=O)N2CCCCC2)ccc1Cl)C1COc2ccccc2O1 (stereo unspecified)	-8.46
Cc1nn(-c2cc(Cl)ccc2N)c(=O)c2ccccc12	-5.43
Cc1ccc(CN2CCN(c3ccccc3Cl)CC2)o1	-14.5
CN(CC(=O)Nc1cccc(F)c1)C(=O)C1CC(=O)N(CCc2ccccc2)C1 (stereo unspecified)	-6.79

SMILES	apparent inhibition (interference) [%]
COc1ccc(NC(=O)N(C)C[C@H]2Oc3ccc(NC(=O)C4CC4)cc3C(=O)N([C@H](C)CO)C[C@@H]2C)cc1	-15.3
COc1ccc(Cl)cc1C=CC=NNC(=O)c1ccncc1	-8.46
Cc1ccc(S(=O)(=O)Nc2ccc3c(c2)C(=O)N([C@H](C)CO)C[C@@H](C)[C@@H](CN(C)C(=O)Nc2cccc4ccccc24)O3)cc1	-13.6
C=C1c2cccc(OC)c2O[C@H](C(=O)OCC)[C@@H]1CCCCCC	-7.63
COc1cccc(CNS(=O)(=O)c2csc(C(N)=O)c2)c1	-12.8
O=C(Nc1cccc(F)c1)[C@@H]1CCCN1	-5.98
O=C(c1ccc2c(c1)OCO2)N1CCNc2ccccc2C1	-25.4
C[C@H](CO)N1C[C@H](C)[C@H](CN(C)C(=O)Nc2ccc(C(F)(F)F)cc2)Oc2c(NC(=O)c3ccncc3)cccc2C1=O	-21.4
Cc1ccccc1NC(=O)CN1C(=O)N/C(=C\c2cccn2-c2cccc(C(=O)O)c2)C1=O	6.13
N#Cc1c(-c2cccs2)nc(SCC(=O)c2ccc(Br)cc2)[nH]c1=O	-20.8
O=C(NNC(=O)c1ccc2ccccc2c1)c1ccc(Cl)cc1	-9.26
N#Cc1ccc(C(=O)Nc2cccc3cccnc23)c(F)c1	-4.88
Cc1ccc(S(=O)(=O)Nc2nc(C)cc(-n3nc(C)cc3C)n2)cc1	-5.43
O=C(CN1CCN(S(=O)(=O)/C=C/c2ccccc2)CC1)NC(=O)NCc1ccco1	-17.5
Cc1ccc(Cc2nnc(SCC(=O)Nc3ccc(C)cc3C)[nH]c2=O)cc1	-12.9
O=C(Cn1cc(/C=N/NC(=O)c2cccc(C(F)(F)F)c2)c2ccccc21)Nc1ccc(F)cc1	-10.9
CC1=NNC(=O)C1CCC(=O)N/N=C\c1cccc(Cl)c1 (stereo unspecified)	-21.4
CCCc1nc(-c2cc3cc(C)ccc3[nH]c2=O)no1	-14
COc1cccc(NC(C)=[N+](C)CCNS(=O)(=O)c2ccc(Cl)cc2)c1	-6.24

SMILES	apparent inhibition (interference) [%]
Cc1ccc(N=Cc2c(O)n(-c3nccs3)c(=O)c3ccccc23)c(C)c1	-22.5
O=C(CN1CCN(c2ccc(Cl)cc2)CC1)c1ccccc1	-14.5
O=C(Cn1nnc(-c2ccc3c(c2)OCO3)n1)NCc1ccco1	-12
Cc1cc(/C=C2\SC(=O)N(C)C2=O)c(C)n1-c1cccc(C(=O)O)c1	-18.6
Cc1c(CCC(=O)O)c(=O)oc2c(C)c(OCc3ccccc3Cl)ccc12	-5.7
COc1ccc2[nH]c3c(C)c4cc[n+](C)cc4c(C)c3c2c1	-5.15
NC(=O)NC(=O)CSc1nc2cc([N+](=O)[O-])ccc2n1-c1cccc(C(F)(F)F)c1	-5.7
CCOc1ccccc1/C=c1\sc2nc(-c3ccco3)nn2c1=O	-22.1
Cc1ccc(/C=C/C(=O)Nc2ccc([N+](=O)[O-])c(NC(=O)/C=C/c3ccc(C)o3)c2)o1	2.53
COc1ccc(OC)c(NC(=O)CSc2nc(-c3ccccc3)cc(=O)[nH]2)c1	-14.8
COc1ccc(OCC(=O)NNC(=O)c2ccc(-c3ccccc3)cc2)cc1	-11.5
Cc1c([N+](=O)[O-])c(N)nn1C	2.28
O=C1NN(c2ccccc2)C(=O)/C1=C/c1ccc(-c2cccc(C(=O)O)c2)o1	0.06
COc1ccc(/C=C/C(=O)OCC(=O)NC2CCCCCC2)cc1OC	5.86
Cc1ccc(CCCOC(=O)C[N+]2(C)CCCC2)cc1	-20
Cc1c(CCC(=O)O)c(=O)oc2cc(OCc3ccc(Br)cc3)ccc12	-11.7
CC1CCN(c2ccc(S(=O)(=O)Nc3cc(C(=O)O)cc(C(=O)O)c3)cc2[N+](=O)[O-])CC1	-19.7
CC(=O)Nc1ccc(N2C(=O)CCC2=O)cc1C	-12.9
